The campaign covered roughly 65,000 compounds. About 2,100 (3.2%) showed an effect of 50% or more. The median lay at about -52%. What follows is part of a selection rich in strong results, with near analogues and random picks from the rest.

This test relates to Plasmodium falciparum. Briefly: Screen against P. falciparum Asexual Blood Stage (ABS), at 5uM. The test is classed as functional, Dd2. To be noted: tested at 5 uM.
`Cc1cc(NC(=O)N(C)CCN2CCN(c3ccccc3)CC2)on1`: the INHIBITION is on record as -47.3%. The value for `O=C1NCCCc2[nH]c(Cc3cccc(Cl)c3)nc21` was -167%; that for `Cc1noc(C)c1CC(=O)N1CCCN(C)c2ccc(Cl)cc21` was -70.5%. As to `Cn1cc([C@@H]2CN(S(=O)(=O)c3cccnc3)C[C@H]2N)c2ccncc21`, the INHIBITION was -21.6%. Turning to `O=C(c1cnco1)N1CCC(Cc2ccc3ncccc3c2)CC1`, the INHIBITION is given as 67.4%. The figure for `CC(=O)N(C)Cc1ccccc1NC(=O)N(C)CCc1cccs1` is -28.3%; for `Cc1cc(C)n(C2CN(CC(=O)N(C)Cc3cnn(C)c3)C2)n1` it is -98.1%. As for `COc1ccc(F)cc1-c1ccccc1CC1CNCCNC1=O` (centres undefined), the INHIBITION is listed as 51.7%. With `Cc1cc(C(F)(F)F)nc(CNC(=O)CCn2cccn2)n1`, the INHIBITION is listed as -223%. The value for `COc1ccc(CN2C[C@@H]3CN(Cc4cccnc4)CCO[C@@H]3C2)cc1` was -76.4%; that for `COCC1CC2(CCN(Cc3ccco3)CC2)CN1C(C)C` (centres undefined) was 64.6%. The figure for `Cc1cccc(CN(Cc2ccccn2)S(=O)(=O)N(C)C)c1` is -25.3%. Consider `COc1ccc(CN2CCOC(CCc3ccnc(N)c3)C2)cc1` (centres undefined), for which the INHIBITION is on record as 38.1%. As for `Cc1ncc2c(n1)CN(Cc1nnc(Cc3ccccc3)o1)CC2`, the INHIBITION was -25%.

For `Cc1nc2ccc(C(=O)N3C[C@@H](O)[C@H](N4CCOCC4)C3)cc2[nH]1`, the INHIBITION was -0.956%. On to `Cc1ccccc1C(=O)N1C[C@@H]2C(CN(C)CCc3ccccn3)[C@@H]2C1` (some centres undefined), for which the INHIBITION is reported as -14.6%. The value for `Cc1ccc(C(=O)N2CC[C@@H]3[C@H]2CCC(=O)N3CCN(C)C)cn1` was -2.53%; that for `Cc1cc2c(cc1CN1CCCCC1CCn1ccnc1C)OCO2` (centres undefined) was 67.7%; that for `Cc1cc(CN(C)C2CCCN(Cc3noc(C)n3)C2)no1` (centres undefined) was -90.9%. Turning to `CN(Cc1ccoc1)C(=O)CN1C(=O)OC(C)(C)C1=O`, the INHIBITION was -47.7%. `O=C(O)CNc1cc(-c2nccnc2N2CCCC2)c2cc[nH]c2n1`: the INHIBITION is reported as -6.02%. For `Cc1cc(C)cc(CN2CCN(Cc3cc(C#N)n(C)c3)CC2=O)c1`, the INHIBITION is reported as 18.4%.

`COc1c(CNCc2ccc(N(C)C)nc2)c(C(C)C)nn1C`: the INHIBITION is -79%. Consider `OC1(CNCc2csc(-c3ncccn3)n2)CCCNC1` (centres undefined), for which the INHIBITION is -26.6%.

Take `CC(CN1CCOCC1)n1cncc1-c1cnn(Cc2ccccc2)c1` (centres undefined): the INHIBITION is -46.1%. For the compound `Cc1cccc(C2(CNC(=O)C(C)S(C)(=O)=O)CCCC2)c1` (centres undefined), the INHIBITION is recorded as -66%. Turning to `COC[C@H]1CCC[C@]12CN(CCc1ccccc1)CCO2`, the INHIBITION is recorded as -30.9%. The value for `Cc1ccc(C2(O)CCN(C(=O)CCn3ccc(=O)[nH]c3=O)CC2)nc1` was -56.8%; that for `NC(=O)CN1CCC(c2cncc(-c3cccc(Cl)c3)n2)CC1` was 67.6%. The value for `CN1[C@@H](C(=O)NCC2CC2)C[C@H]2CN(Cc3cccc(C#N)c3)C[C@H]21` was 27.2%; that for `CN(C)CCN(Cc1ccc(Cl)cc1)C(=O)c1ccn(C)c(=O)c1` was -73.6%. For the compound `Fc1ccc(CN2CCC3(CC2)CCN(c2ncccn2)CC3)cc1`, the INHIBITION is reported as 55%.

Turning to `Clc1cc(NCc2ncc[nH]2)nc2[nH]ccc12`, the INHIBITION is on record as -48.4%. On to `CNC(=O)N1C[C@@H]2C[C@H](C(=O)Nc3cccnc3)[C@H](C1)O2`, for which the INHIBITION is given as -142%.

For `CC(=O)N1CC2C[C@]2(NC(=O)c2ccco2)C1` (some centres undefined), the INHIBITION turned out to be 50.3%. As for `Cc1cc(CC(C)Nc2ncc(C)c(N(C)C)n2)[nH]n1` (centres undefined), the INHIBITION was -13.9%.

Turning to `COc1cc(C2c3c(n[nH]c3C)N=C3COC(=O)C32)cc2c1OCO2` (centres undefined), the INHIBITION was -31.7%. For the compound `Cc1cnn(C2CCCN(C(=O)c3ccccc3-n3cnnn3)C2)c1` (centres undefined), the INHIBITION is listed as -52.2%. Consider `c1cc(CCN2CCC(NCc3ccsc3)CC2)ccn1`, for which the INHIBITION is on record as -8.86%. `COc1ccc(CCC2CCCCN2)cc1OC` (centres undefined): the INHIBITION is on record as -112%. With `Cc1ccc(C(=O)N2CCc3ncnc(-c4cnn(C)c4)c3CC2)o1`, the INHIBITION is recorded as -34.2%.

In the case of `CC(C)(NCc1ccc(C#N)cc1)c1ccc2c(c1)OCO2`, the INHIBITION is on record as -0.993%.

On to `Cc1nnc2ccc(N3CCC4(CCOC4)C3)nn12` (centres undefined), for which the INHIBITION is reported as -37.2%.

`Cc1ccccc1CN1C[C@@H](CN(C)CCO)[C@@H](CO)C1`: the INHIBITION is 7.46%. On to `CN(Cc1cccnc1)[C@@H]1CN(Cc2ccccn2)[C@@H]2CCCO[C@H]12`, for which the INHIBITION is listed as 50.8%. Take `Cc1ccc2c(c1)OCCCC2NCc1nnc2n1CCCCC2` (centres undefined): the INHIBITION was -139%.

With `COc1cccc(C(NCc2ccc(SC)cc2)c2nccn2C)c1` (centres undefined), the INHIBITION is listed as 65.5%. For `CC(C)Cc1cc(-c2cc(-c3ccc[nH]3)nc(N)c2C#N)n[nH]1`, the INHIBITION is 61.3%. Take `CN(C)c1ncc(-c2ccc(C(N)=O)cc2)c(C2CCNC2)n1` (centres undefined): the INHIBITION was -37.9%. The figure for `Cc1ccc(N2CC[C@@H]3[C@@H]2CCN3C(=O)Cc2ccccc2)nn1` is -79%; for `COc1ccccc1OCCNCc1c(C)nn(C)c1N(C)C` it is 60%; for `CCOCC(=O)NCc1cc(Br)ccc1OC(F)F` it is -119%.

With `CN(C)[C@@H]1CCN(C(=O)c2cccn2C)[C@H]1Cc1cnn(C)c1`, the INHIBITION is given as -109%.

With `CC(C)OCCC(=O)NCC(O)c1c(F)cccc1F` (centres undefined), the INHIBITION is listed as -37.7%. With `CC(C)Cn1cc2nc(N3CCC(O)CC3)[nH]cc-2c1=O`, the INHIBITION is -52.3%. On to `CCn1c(=O)nc(N)c2c(-c3ccc(OC)cc3)csc21`, for which the INHIBITION was found to be -67.6%. Regarding `O=C(c1cccnc1)N1CCN2C[C@H](OCc3ccccc3)C[C@H]2C1`, the INHIBITION was -19.2%. Turning to `Cc1cc(NCc2cc3n(n2)CCCN(C(=O)C2CCC2)C3)nc(N)n1`, the INHIBITION is recorded as -79.3%. As for `CN(C)c1cc2c(nn1)CCN(C(=O)C1Cc3ccccc3O1)C2` (centres undefined), the INHIBITION is on record as -78.5%.

On to `CCOCc1nc2c(c(N(C)Cc3snnc3C)n1)CCNCC2`, for which the INHIBITION is -48%. Regarding `COCCC(=O)NC1CCN(CC2(c3cccc(F)c3)CCCC2)CC1`, the INHIBITION worked out at 69.1%. Consider `Cc1cnc(C(=O)N2CCC3(CC2)CN(c2ccccn2)CCO3)cn1`, for which the INHIBITION is on record as -79.7%. The figure for `CCc1ccc(CN2CCCCC2c2n[nH]cc2-c2cc(C)no2)cc1` (centres undefined) is 33.5%. The value for `CN(C)CCN(CC1CCCO1)S(=O)(=O)NCc1ccccc1` (centres undefined) was 62%; that for `O=c1occ(CN2CCSCC2)c(O)c1CN1CCCC1` was -7.27%. For `COCC(=O)N1CCC2(CCCN(Cc3cc(OC)ccc3F)C2)C1` (centres undefined), the INHIBITION is on record as -70%. The figure for `OC1CCN(Cc2c(C3CCCNC3)[nH]c3ncccc23)CC1` (centres undefined) is -65.3%. The figure for `Cc1nc(COC[C@@H]2CCC[C@@]23CN(C)CCO3)cs1` is 15.6%; for `Cc1noc(C)c1CN(C)C(=O)NC1CCOCC1` it is 16%; for `O=C(CCc1ccsc1)NCC1CCN(Cc2cccs2)CC1` it is 59.5%. The value for `COc1cc(CCC(=O)NCC2CCCN2C)ccc1OCC(F)(F)F` (centres undefined) was 43.4%; that for `Cc1cccc(CN2CCC3(CC2)NC(=O)CC3c2ccccc2)n1` (centres undefined) was -3.5%; that for `COCCOc1ccccc1C(=O)N1CCCC(c2cc(C)[nH]n2)C1` (centres undefined) was -15.2%.

Take `O=C(Nc1cccc(Cl)c1)c1nn(C2CCS(=O)(=O)C2)c2c1CCCC2` (centres undefined): the INHIBITION is recorded as 25.4%. The value for `c1ccc(-c2nc(CN3CCCC3Cn3cncn3)co2)cc1` (centres undefined) was -69.1%.

As for `Cn1ccnc1SCCNC1CCN(c2nc3ccccc3s2)CC1`, the INHIBITION worked out at 59.7%.

With `Cc1cc2n(n1)CC(CNC1CCN(c3ccccn3)CC1)CN2` (centres undefined), the INHIBITION is given as -45.8%. The figure for `COc1cc(CNc2cc(-c3nncn3C)ccn2)cc(OC)c1OC` is -52.4%. As for `COCC(=O)N1CCC2(CC1)CC(COC)N(Cc1ccccn1)C2` (centres undefined), the INHIBITION stood at -56%. The value for `O=S(=O)(c1cccnc1)N1CCN(Cc2nc(-c3cccs3)cs2)CC1` was -29%; that for `NC(=O)c1c(-c2ccc(Cl)cc2Cl)csc1NC(=O)CCCC(=O)O` was -162%.

As for `COc1ccc(C(=O)NCC2CCCN(C3CCOCC3)C2)c(O)c1` (centres undefined), the INHIBITION was -31.9%. The value for `NCCn1nc(C2CCN(Cc3ccc(Cl)c(Cl)c3)C2)c2nccnc21` (centres undefined) was 63.5%; that for `Cn1c(CCC(=O)N2CCCC3(CC2)CNC(=O)O3)nc2cccnc21` (centres undefined) was -38.1%. As for `CNC(=O)c1nc(CN2CCOC(Cc3ccc(F)cc3)C2)no1` (centres undefined), the INHIBITION was 51.7%.

Take `CCn1ccnc1CN(C)c1cc(C2CCCNC2)nc(C)n1` (centres undefined): the INHIBITION was -33.9%. For the compound `CN(C)C(=O)N1CCC(c2nc3ccc(-c4ccccc4)cn3n2)CC1`, the INHIBITION was -52.3%.

As to `CCN1CCN(c2ccccc2NC(=O)N(C)C2CCSC2)CC1` (centres undefined), the INHIBITION is reported as 37.6%. For the compound `CS(=O)(=O)CCC(=O)N1C[C@H]2CC[C@@H](C1)N(Cc1ccccc1)C2=O`, the INHIBITION is listed as -72.6%. The figure for `Cc1nc(CN2CCCC(N(C)CCc3ccncc3)C2)no1` (centres undefined) is -138%.

`CN1CCN(c2ncc(-c3cnccn3)c([C@H]3CCCO3)n2)CC1`: the INHIBITION was -10.1%.

As for `Cc1nc(C)c(C(=O)N2Cc3ccccc3OCC2CN(C)C)o1` (centres undefined), the INHIBITION is on record as -21.9%. The value for `Cc1c(C(=O)NCCC(=O)N2CCCC2)cccc1-c1ccccn1` was -47.4%; that for `CC(C)c1ccc(CN2CCC(CNS(=O)(=O)C3CC3)C2)cc1` (centres undefined) was 59.4%; that for `CN(Cc1ccco1)[C@@H]1CN(Cc2nccs2)C[C@@H]2CCCO[C@@H]21` was 31.1%. The figure for `Cc1ccccc1-c1noc(CN2CCC(N3CCNC3=O)CC2)n1` is -80.6%; for `CC(C)n1nc(CN(C)C)c2c1CN(C(=O)CC1CC1)CC2` it is -91.2%; for `CN(C)CCOCC1CN(Cc2ccsc2)Cc2ccnn2C1` (centres undefined) it is 38.6%. The figure for `Cc1ccsc1CN(CCN(C)C)Cc1ccccn1` is 58.9%; for `NC(=O)C1CCN(C(=O)NC2CCN(CC3CCCC3)C2)CC1` (centres undefined) it is -53.5%; for `Cc1ccc(-c2nnc(CN3CCCC(Cn4cncn4)C3)o2)cc1` (centres undefined) it is -182%.

Regarding `CCOc1cc(C(=O)N2CCCC2)cc2occc12`, the INHIBITION was -69.7%. For the compound `O=C(NCc1nn(-c2ccccc2)c2c1CCC2)C1CC1`, the INHIBITION is on record as -137%.

With `O=C(C1=CCCC1)N1CCO[C@H]2[C@@H](Oc3ccccn3)CC[C@@H]21`, the INHIBITION is on record as -51.5%. The figure for `COCCN(Cc1cnn(C)c1)c1nc2c(s1)c(C)nn2C` is -50.7%; for `N#CC1(NC(=O)c2ccc(F)c(Br)c2)CCSC1` (centres undefined) it is -155%; for `CC(C)N1CCOCC2(CCCN(C(=O)c3cncn3C)C2)C1` (centres undefined) it is -78.3%. As for `Cc1cc(C)n(CC2CN(Cc3cnc(C)s3)CCO2)n1` (centres undefined), the INHIBITION is 53.2%. `COC(=O)c1ccccc1C(=O)N(CCN(C)C)Cc1sccc1C`: the INHIBITION is reported as 18.3%.

The values are drawn from ChEMBL document CHEMBL4513216, “Probing the Open Global Health Chemical Diversity Library for Multistage-Active Starting Points for Next-Generation Antimalarials” (ACS Infect Dis, 2020).
